Experimental data as given in PMC7819943, “Rice protein-binding microarrays: a tool to detect cis-acting elements near promoter regions in rice”.
In all, about 39,000 sequences were measured (“fluorescence intensity (a.u.)”: median about 4,300, highest 2% from about 39,000 on). The entries come from a sample that favours the highest values as a whole.

What follows are sequences tested against T1, OsSMF1 (Oryza sativa, UniProt Q6ZLB0 1-436) (assay: protein-binding microarray (RPBM); PBS, 2% BSA, 51.3 ng/ul salmon testes DNA, 50 uM zinc acetate, 200 nM TF, 25 C, 1 h; high values mean tight binding). Details: protein: recombinant; tags: N-terminal polyhistidine and DsRed monomer fusion (pET32a); chain copies: 2; label: CyDye5-dUTP incorporated in the synthesized complementary strand; 3' TTTTT single-stranded linker to array surface; dsDNA, one strand shown.
T1 sequence: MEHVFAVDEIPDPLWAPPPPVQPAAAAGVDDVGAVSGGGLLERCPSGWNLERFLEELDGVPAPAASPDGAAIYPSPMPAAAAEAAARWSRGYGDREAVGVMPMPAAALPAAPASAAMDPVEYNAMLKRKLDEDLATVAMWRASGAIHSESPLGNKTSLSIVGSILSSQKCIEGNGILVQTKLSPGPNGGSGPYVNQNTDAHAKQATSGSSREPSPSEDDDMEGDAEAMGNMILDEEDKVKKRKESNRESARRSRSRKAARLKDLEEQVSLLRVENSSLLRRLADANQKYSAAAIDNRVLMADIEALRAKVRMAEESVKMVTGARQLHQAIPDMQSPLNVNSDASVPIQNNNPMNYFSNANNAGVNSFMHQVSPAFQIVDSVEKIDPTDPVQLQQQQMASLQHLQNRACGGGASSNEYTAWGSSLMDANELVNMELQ
How it was run: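 Transcription factors, each fused N-terminally to a polyhistidine tag and DsRed, were expressed in E. coli BL21-CodonPlus and purified on Ni–NTA. A custom Agilent array was made double-stranded by primer extension with Cy5-dUTP and blocked with 2% BSA. It was incubated with 200 nM protein in PBS, 2% BSA, salmon testes DNA and 50 µM zinc acetate at 25 °C for 1 h, then washed. The binding signal is per-feature fluorescence intensity (arbitrary units) read on an Axon 4000B scanner.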
With “CAGAGTTCCGTTCTGAATTTCTGGTGAGTCATCTGCTGAACGGAGTCACCTAGTGCAG” the binding signal was 8920 fluorescence intensity (a.u.).
With “GTTCTGTCTTAACCTGCTTTCATATTAATTGTTAAAGTTGCGGAGTCACCTAGTGCAG” the binding signal was 3280 fluorescence intensity (a.u.).
For “CAGCCATCCATCCCACCCACACGTCACCACCCGCGCATCCCGGAGTCACCTAGTGCAG”, the binding signal was 20500 fluorescence intensity (a.u.).
For “CGCGGTCGACCCACCGTCTGCCACGTCAGCTTGCTGCCCACGGAGTCACCTAGTGCAG”, the binding signal was 25600 fluorescence intensity (a.u.).
With “AATCCGAGTAGTCATTGTCGTTTCCATGCAGAATTATGGTCGGAGTCACCTAGTGCAG” the binding signal was 4030 fluorescence intensity (a.u.).
For “ATCTTATGGAATCCTATGAAATTCATATGGAATGCCTAATCGGAGTCACCTAGTGCAG”, the binding signal was 65000 fluorescence intensity (a.u.).
“TTTATCAAATATTTTGTTCCAAAGCTTACATAAGCATATGCGGAGTCACCTAGTGCAG” was tested, and the binding signal was 3320 fluorescence intensity (a.u.).
For “TTATATCGTTTTAATTTCAATTAAACTTTCAATTTTAGTGCGGAGTCACCTAGTGCAG”, the binding signal was 48400 fluorescence intensity (a.u.).
“CACGTAAGCGTCACGTCAATGCCACGTGGGACGGTGACCTCGGAGTCACCTAGTGCAG” was tested, and the binding signal was 27900 fluorescence intensity (a.u.).
In the case of “TGGAGGAAGTCAGTAGGATCCCACGTGTCATACTCACACCCGGAGTCACCTAGTGCAG”, the binding signal is reported as 22200 fluorescence intensity (a.u.).
For “GGCCAGCCGTGTAGGCGGAGGCACCACTCGGCGGCGACGGCGGAGTCACCTAGTGCAG”, the binding signal was 49900 fluorescence intensity (a.u.).
“GGAGGGTGGGGTAGGAGAGGATGCGGCGGGCGCCATGGCTCGGAGTCACCTAGTGCAG” was tested, and the binding signal was 3450 fluorescence intensity (a.u.).
In the case of “CCCGTGACGTGTCGGCATCGGAGGGCCCCTCGTCGGGGTCCGGAGTCACCTAGTGCAG”, the binding signal is reported as 10200 fluorescence intensity (a.u.).
For “AATTGATCTTCAGAGCCCACGTAGGTATTAGACTTTCCTACGGAGTCACCTAGTGCAG”, the binding signal was 6290 fluorescence intensity (a.u.).
With “CTTCCATATATCCTTGTCACAAGCTAGCTCACAAAACTTCCGGAGTCACCTAGTGCAG” the binding signal was 4680 fluorescence intensity (a.u.).
For “CCGCCCCACGCGGCGCCACCACACCACCGCGCGCGTCGCTCGGAGTCACCTAGTGCAG”, the binding signal was 5900 fluorescence intensity (a.u.).
“ACCAAAATTCTCATATCTCTCAACTAAACAAAACTCTTAACGGAGTCACCTAGTGCAG” was tested, and the binding signal was 3300 fluorescence intensity (a.u.).
For “GCTTTGGGCTATAATTGGGCCATTTGTCGTCAGCTCTTGGCGGAGTCACCTAGTGCAG”, the binding signal was 3230 fluorescence intensity (a.u.).
In the case of “TCTCCCAGGCCACCATCGGCGTCCACATCCCGCCGTCCGCCGGAGTCACCTAGTGCAG”, the binding signal is reported as 3510 fluorescence intensity (a.u.).
In the case of “TAAGAAAACTACAGCTTTATTACTCAAACTTAATATTAACCGGAGTCACCTAGTGCAG”, the binding signal is reported as 39800 fluorescence intensity (a.u.).
With “CGTCGTGCTCGTCGACGTCGTGCACTCCGTCGCCATCGTGCGGAGTCACCTAGTGCAG” the binding signal was 3220 fluorescence intensity (a.u.).
“TCCACCTGGGTTCAAATCCTAGATTTGACACGGGTGCTCGCGGAGTCACCTAGTGCAG” was tested, and the binding signal was 4830 fluorescence intensity (a.u.).
In the case of “CACCACCACCACGACGCCAACGTCAACGGCGAGGACCAAGCGGAGTCACCTAGTGCAG”, the binding signal is reported as 3270 fluorescence intensity (a.u.).
With “GGATAAGTGCCCCTACCAATAGGTGGACCCTTGTCACTGGCGGAGTCACCTAGTGCAG” the binding signal was 19300 fluorescence intensity (a.u.).
“TAAACACAATTCTCCCTAATTATTATTTCTGGATGATGAGCGGAGTCACCTAGTGCAG” was tested, and the binding signal was 41400 fluorescence intensity (a.u.).
In the case of “GCGCTGACGTGTCGCTATCCTACTGGAACACACCACGTCACGGAGTCACCTAGTGCAG”, the binding signal is reported as 46500 fluorescence intensity (a.u.).
With “GAGGAGGAGGAGGCTGATGTGGCAGCCTGACATGTGGGGCCGGAGTCACCTAGTGCAG” the binding signal was 7020 fluorescence intensity (a.u.).
For “GCCGCACCGGTCGGTTTCAGCGCGTGTGACACGCAGATTCCGGAGTCACCTAGTGCAG”, the binding signal was 3500 fluorescence intensity (a.u.).
“TGAGGGCCGCCACGTCCTCATGGCCTCCGCCCCATCGGAGCGGAGTCACCTAGTGCAG” was tested, and the binding signal was 7660 fluorescence intensity (a.u.).
“CTCCTCACACATTCCCACGCACACATTTCCCCATGCACATCGGAGTCACCTAGTGCAG” was tested, and the binding signal was 3180 fluorescence intensity (a.u.).
“CTGCACCTGCTTGATCTCTTCTATGTCACTGTTCCTCTGACGGAGTCACCTAGTGCAG” was tested, and the binding signal was 3220 fluorescence intensity (a.u.).
For “CAAATGCAGAAAAGATAATCTCCTTTCTCTCTCTATTAAACGGAGTCACCTAGTGCAG”, the binding signal was 31100 fluorescence intensity (a.u.).
With “CAGGCCGGAAACCGGCCGAGCCCACCCATTAGAAAGGACGCGGAGTCACCTAGTGCAG” the binding signal was 22900 fluorescence intensity (a.u.).
For “CAAGAATGTACTGAGTACGTCTCAATCCACGTGTTTGAGCCGGAGTCACCTAGTGCAG”, the binding signal was 4960 fluorescence intensity (a.u.).
With “AGTACATAATTACGCACATGTGACACACACCACACATACTCGGAGTCACCTAGTGCAG” the binding signal was 3140 fluorescence intensity (a.u.).
With “ACGTCCACGAGTCCATGTCATGACACACCCCAAGTTGCTGCGGAGTCACCTAGTGCAG” the binding signal was 5510 fluorescence intensity (a.u.).
“TCCCGAAACCCGACACGCGGCACCGATCGATCGATCGATCCGGAGTCACCTAGTGCAG” was tested, and the binding signal was 3240 fluorescence intensity (a.u.).
With “ATACCGGTGCGTTACAACGAGGTGAATGTTATTTTAATTTCGGAGTCACCTAGTGCAG” the binding signal was 25200 fluorescence intensity (a.u.).
With “GTAATTACAGCTCATGATTTTCTCTCTCTCTCTCTCTCTACGGAGTCACCTAGTGCAG” the binding signal was 19500 fluorescence intensity (a.u.).
With “TTCCAACCCGCCCCGTGTGCTGACGTGGCAGCCATGTTGGCGGAGTCACCTAGTGCAG” the binding signal was 19300 fluorescence intensity (a.u.).
With “CGACTCAAAGATAAATGATATGTCATCGGCACCTAGCCGACGGAGTCACCTAGTGCAG” the binding signal was 4200 fluorescence intensity (a.u.).
In the case of “AATTTACAAGGTAAAATTTTATACCACCTTATATACTTTGCGGAGTCACCTAGTGCAG”, the binding signal is reported as 4160 fluorescence intensity (a.u.).
In the case of “AGGGATTATGTGTGTGTAAGATATTTGTGACTAGTTTATTCGGAGTCACCTAGTGCAG”, the binding signal is reported as 3630 fluorescence intensity (a.u.).
